About 830 (0.38%) of roughly 220,000 compounds were called active.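 The calls were made as follows: active = compound inhibiting the enzyme by more than half at any dose during confirmatory dose-response retesting; inconclusive = strong single-dose inhibitors picked by rank but not retested; inactive = the rest.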 A selection follows. Results with a measured potency or affinity are listed apart.
biological target: Leucine aminopeptidase (Plasmodium falciparum (isolate 3D7)) (UniProt Q8IL11); test: P. falciparum M17LAP inhibitors, primary screen, biochemical, fluorogenic H-Leu-NHMec substrate, 1536-well (AID 1619); conditions: recombinant M17LAP, H-Leu-NHMec fluorogenic kinetic assay; at 30 µM; active compounds read high;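 also: plate controls were full reaction with DMSO carrier for no effect and no enzyme background for full effect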
Sequence (Q8IL11 whole entry, looked up): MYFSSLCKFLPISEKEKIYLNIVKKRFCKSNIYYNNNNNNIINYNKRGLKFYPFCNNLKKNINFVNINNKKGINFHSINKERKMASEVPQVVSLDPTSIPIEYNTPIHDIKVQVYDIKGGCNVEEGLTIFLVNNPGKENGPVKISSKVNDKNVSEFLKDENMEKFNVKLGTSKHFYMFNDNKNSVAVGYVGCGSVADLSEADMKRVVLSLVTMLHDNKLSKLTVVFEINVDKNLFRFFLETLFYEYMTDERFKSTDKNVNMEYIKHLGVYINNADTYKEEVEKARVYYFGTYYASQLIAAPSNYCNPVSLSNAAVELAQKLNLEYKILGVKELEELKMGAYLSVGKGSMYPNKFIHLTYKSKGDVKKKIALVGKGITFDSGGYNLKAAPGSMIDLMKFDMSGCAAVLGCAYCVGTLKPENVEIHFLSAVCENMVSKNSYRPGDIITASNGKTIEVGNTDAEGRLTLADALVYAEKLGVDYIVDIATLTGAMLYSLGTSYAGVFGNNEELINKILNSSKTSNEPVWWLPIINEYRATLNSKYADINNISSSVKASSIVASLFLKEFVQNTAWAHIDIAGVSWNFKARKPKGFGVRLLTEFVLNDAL

inhibition, inactive:
Cc1ccc(C)c(NC2=C(Cl)C(=O)OC2OC(C)C)c1 (stereo not given) -15.8%
CC(=O)N1CCC(N(C(=O)Nc2ccc(F)cc2)C2CCCC2)CC1 11%
CC(C)(C)c1ccc(C(=O)c2c[nH]c(C(=O)NCC3CCCO3)c2)cc1 (stereo not given) -3.09%
NC(=O)c1ncc(C(F)(F)F)cc1Oc1cccc(C(F)(F)F)c1 -2.19%
Cc1cc(C)nc(NC(=O)C2c3ccccc3Oc3ccccc32)n1 5.07%
CCN(CC)CCNc1nc(-c2cccs2)c(CC(=O)O)s1 0.71%
CCCc1cc(C(=O)Nc2sc(C)c(CC)c2C#N)no1 3.41%
O=C(CSc1nnc(-c2ccccc2)n1Cc1ccccc1)NNC(=O)c1ccccc1O 10.4%
COC(=O)C1=C(C)N(Cc2ccccc2)C(=O)/C1=C\c1ccco1 23.3%
O=C(NNC(=O)c1ccccc1O)c1ccco1 20.5%
O=C1/C(=C\c2ccco2)SC(=S)N1Cc1ccccc1 21.4%
O=C(Nc1ccc(O)cc1)c1ccc2c(c1)C(=O)N(Cc1ccco1)C2=O 13.2%
O=C(O)c1ccc(COc2ccccc2/C=C2\NC(=O)N(Cc3ccccc3)C2=O)cc1 20.1%
O=C(CN1C(=O)S/C(=C\c2ccccc2)C1=O)NNC(=O)c1ccccc1O 9.15%
O=C(Nc1ccc(O)cc1C(=O)O)c1ccc2c(c1)C(=O)N(Cc1ccco1)C2=O -9.39%
Cc1cccc(C(=O)NCCC(=O)Nc2nc(C)c(Cc3ccc4c(c3)OCO4)s2)c1 -0.81%
CC(C)NC(=S)N1CCN(c2ncccn2)CC1 -3.12%
COc1ccc(C(=O)NC2CCN(C(=S)Nc3ccc(C)cc3)CC2)cc1 3.35%
O=C(NC(Cc1ccccc1)C(=O)NC1CC1)OCc1ccccc1 (stereo not given) 9.99%
CCCOc1ccc(OCCSc2nnc(N)s2)cc1 -4.02%
Cc1cc(C)c(/C=N/NC(=O)c2nnn(-c3nonc3N)c2COc2ccc(F)cc2)c(C)c1 11.6%
CC(=O)Nc1nc(COc2ccccc2)cs1 -12.2%
O=[N+]([O-])c1ccc(N2CCN(S(=O)(=O)c3ccccc3)CC2)cc1NCCN1CCOCC1 -0.09%
CCOC(=O)c1cc(NC(=O)c2cccnc2)ccc1N1CCOCC1 -6.5%
Cc1ccnc(SCC(=O)N2CCCc3ccccc32)n1 -6.82%
O=S(=O)(Nc1cccc2c1CCCC2)c1cccc(C(F)(F)F)c1 -8.32%
COc1ccc([N+](=O)[O-])cc1NC(=O)Cc1ccc(Cl)cc1 8.59%
COc1cc([N+](=O)[O-])ccc1NC(=O)Cc1ccc(C)cc1 -2.2%
Cc1ccccc1NC(=O)CSc1nnc(-c2ccco2)c(-c2ccco2)n1 42.7%
CC(=O)c1ccc(NC(=O)CSc2nnc(-c3ccco3)c(-c3ccco3)n2)cc1 22.5%
Cc1cccc(NC(=O)CSc2nnc(-c3ccco3)o2)c1C 0.69%
Cc1ccc(NC(=O)CSc2nnc(-c3ccco3)c(-c3ccco3)n2)cc1 53.2%
CC1CN(Cc2nnc(-c3ccccc3)o2)CC(C)O1 (stereo not given) 3.22%
Cc1c(NC(=O)CN2C(=O)c3cccc4cccc2c34)c(=O)n(-c2ccccc2)n1C 29.2%
COc1cccc(CNC(=O)C2CCC(CNc3c(N4CCC(C)CC4)c(=O)c3=O)CC2)c1 (stereo not given) -8.13%
O=C(CCc1ccccc1)NNC(=S)Nc1ccc(F)cc1 5.08%
CC(C)(C)Sc1ccc(/C=N/O)cc1[N+](=O)[O-] -1.67%
N=C1/C(=C/c2cccs2)C(=O)N=C2SN=C(SCc3ccccc3)N12 14.2%
CC(C)CSC1=NSC2=NC(=O)/C(=C\c3cccs3)C(=N)N12 9.74%
O=C(CN1CCc2ccccc2C1)N1CCN(S(=O)(=O)c2ccccc2)CC1 7.42%
CCOc1ccc2nc(NC(=O)C(NS(=O)(=O)c3cccc4nsnc34)C(C)C)sc2c1 (stereo not given) -8.83%
CC1(C)Cc2sc3c(=O)[nH]c(=S)[nH]c3c2CO1 6.75%
CCCSc1nc2c3c(sc2c(=O)[nH]1)CC(C)(CC)OC3 (stereo not given) -0.94%
CCOC(=O)c1c(NC(=O)/C=C/C(=O)O)sc(C)c1-c1ccc(C)c(C)c1 8.96%
COC(=O)c1c(NC(=O)/C=C/C(=O)O)sc(C)c1-c1ccc(C)cc1 14.7%
COCCNc1nc2nonc2nc1N1C[C@H]2CC[C@H]1C2 8.08%
COc1ccc(N2CCN(CCCNC(=O)C3(S(=O)(=O)c4ccc(Cl)cc4)CC3)CC2)cc1 16%
COc1cc(NC(=O)CN2CCN(Cc3ccc4c(c3)OCO4)CC2)cc(OC)c1 19.9%
O=C(NNC(=O)C1CC=CCC1C(=O)O)c1ccc(Cl)cc1 (stereo not given) 7.35%
O=C(Nc1ccc2c(c1)CCC2)C1CCCO1 (stereo not given) 6.84%
Cc1ccc(NC(=O)C2CCCCC2C(=O)O)cc1Cl (stereo not given) 77.4%
O=C(O)C1CCCCC1C(=O)Nc1ccc(Cl)cc1 (stereo not given) 54.6%
Cc1ccc(NC(=O)C2CCCCC2C(=O)O)cc1C (stereo not given) 16.6%
Cc1onc(-c2ccccc2Cl)c1C(=O)Nc1ccccc1C(=O)NC(C)C 9.44%
COc1cc(C(=O)NC(C)c2cnn(-c3ccccc3C)c2C)cc(OC)c1OC (stereo not given) 5.89%
COC(=O)c1c(NC(=O)CSc2ncnc3[nH]ncc23)sc2c1CCC2 33%
CN(C)S(=O)(=O)c1cccc(CSc2cccc[n+]2[O-])c1 -1.76%
Cc1ccc2cc(CCNC(=O)C(=O)c3c[nH]c4ccccc34)c(=O)[nH]c2c1 -4.94%
COC(=O)c1cc(Cl)c(NC(=O)c2cc3ccccc3o2)cc1OC -2.34%
O=C(c1ccc(Br)cc1)c1cc(-c2ccccn2)c(N2CCOCC2)s1 5.58%

Reference: PubChem BioAssay AID1619 (SRMLSC, 2009)
